PubChem BioAssay
Calls of active or inactive are those of the source. Unless noted, no rule for the calls is given here.

Key:
[1] = HepG2 liver cancer cell viability effects, profiling panel, resazurin fluorescence, 24 h, PK04 Diversity Set (AID 1172); conditions: higher = more signal
[2] = basal S. cerevisiae growth modulation, no modifier, primary screen, OD600, strain BY4716, 24 h, basal condition (AID 1173); conditions: OD600, 24 h, higher = more signal, called active from +8 up or from −8 down
[3] = MM1S myeloma cell viability, profiling panel, resazurin fluorescence, basal, 24 h, PK04 Diversity Set (AID 1174); conditions: higher = more signal, called active from +8 up or from −8 down;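 also: MM1S multiple myeloma cell line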
[4] = target: Dihydroorotate dehydrogenase (quinone), mitochondrial (Plasmodium falciparum (isolate 3D7)) (UniProt Q08210); test: PfDHODH enzyme inhibitors, primary screen, biochemical, C-terminal His tag, absorbance 600 nm (AID 1175); conditions: DCIP absorbance 600 nm, higher = more signal, called active from +8 up or from −8 down;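 also: recombinant parasite enzyme with a five histidine tag at its C terminus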
[5] = P. aeruginosa biofilm formation inhibitors, primary screen, strain PAO1, LB-PBS medium, absorbance 600 nm (AID 1176); conditions: P. aeruginosa PAO1 growth/biofilm, A600, 12 h; higher = more signal
[6] = S. cerevisiae RM11-1a growth modifiers, primary screen, strain RM11-1a, OD600, basal, 24 h (AID 1177); conditions: OD600, 24 h, higher = more signal, called active from +8 up or from −8 down;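 also: cultures grown under basal conditions with no added stressor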
[7] = E. coli acrAB mutant growth effects, primary screen, E. coli filamentation inducers, strain DRC39, OD650, 24 h (AID 1178); conditions: higher = more signal, called active from +8 up or from −8 down;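 also: growth measured as culture turbidity by optical density at 650 nm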
[8] = E. coli acrAB mutant growth effects, primary screen, E. coli filamentation inducers, strain DRC39, OD650, 48 h (AID 1179);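 also: screen aims at cell division blockers that make cells filament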; conditions: E. coli DRC39 delta-acrAB growth, higher = more signal, called active from +8 up or from −8 down
[9] = RPMI8226 myeloma cell viability, profiling panel, resazurin fluorescence, basal, 24 h, PK04 Diversity Set (AID 1180); conditions: higher = more signal;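 also: RPMI8826 multiple myeloma cell line at 5000 cells per well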
[10] = target: E3 ubiquitin-protein ligase XIAP (Homo sapiens) (UniProt P98170); test: XIAP binders, primary screen, biophysical, small-molecule microarray, fluorescence 635 nm (AID 1181); conditions: small-molecule microarray binding, higher = more signal;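 also: score merges 667 nm emission and signal to noise over triplicate slides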
[11] = system: XIP peptide (Xip251-270) binding; test: small-molecule binders of XIP peptide, primary screen, biochemical, small-molecule microarray, fluorescence 635/667 nm, 0.1 µg/mL protein (AID 1182); conditions: fluorescent protein binding, 635 nm, higher = more signal, called active from +8 up or from −8 down
XIP peptide (Xip251-270) = test: small-molecule binders of XIP peptide, primary screen, biochemical, small-molecule microarray, fluorescence 635/667 nm, 0.5 µg/mL protein (AID 1183); conditions: small-molecule microarray binding, fluorescence 635 nm; higher = more signal
[12] = Plasmodium falciparum growth inhibition, primary screen, strain 3D7, DAPI fluorescence, 100 nL (AID 1184);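 also: parasites grown inside human red blood cells in medium with human serum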; conditions: P. falciparum 3D7 growth, 3 d, higher = more signal
[13] = target: Homeobox protein Hox-A13 (Mus musculus) (UniProt Q62424); test: inhibitors of HoxA13-DNA binding, primary screen, biochemical, fluorescence polarization, labeled oligonucleotide (AID 1185); conditions: 15 min, higher = more signal, called active from +8 up or from −8 down
[14] = inhibitors of hydroxyurea-induced Chk1 phosphorylation, primary screen, imaging, HeLa, phospho-Chk1 antibody, percent positive cells (AID 1186); conditions: hydroxyurea-induced phospho-Chk1 immunofluorescence imaging, higher = more signal
[15] = inhibitors of hydroxyurea-induced Chk1 phosphorylation, primary screen, imaging, HeLa, phospho-Chk1 nuclear intensity (AID 1187); conditions: hydroxyurea-induced phospho-Chk1 immunofluorescence imaging, higher = more signal

Chain of E3 ubiquitin-protein ligase XIAP (Homo sapiens) (P98170 whole entry, looked up): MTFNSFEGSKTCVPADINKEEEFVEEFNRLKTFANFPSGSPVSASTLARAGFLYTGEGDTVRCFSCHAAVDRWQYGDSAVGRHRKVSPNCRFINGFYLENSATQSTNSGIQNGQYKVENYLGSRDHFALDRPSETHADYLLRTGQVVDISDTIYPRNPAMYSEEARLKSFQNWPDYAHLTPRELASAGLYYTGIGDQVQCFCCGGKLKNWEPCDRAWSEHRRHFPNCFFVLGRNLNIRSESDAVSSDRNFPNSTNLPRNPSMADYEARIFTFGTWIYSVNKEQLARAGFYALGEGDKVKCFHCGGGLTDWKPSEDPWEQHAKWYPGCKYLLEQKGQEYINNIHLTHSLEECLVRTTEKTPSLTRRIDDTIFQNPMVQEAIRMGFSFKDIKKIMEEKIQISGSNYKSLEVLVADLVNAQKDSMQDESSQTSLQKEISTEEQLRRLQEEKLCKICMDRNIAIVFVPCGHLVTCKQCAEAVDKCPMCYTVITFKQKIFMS
Chain of Dihydroorotate dehydrogenase (quinone), mitochondrial (Plasmodium falciparum (isolate 3D7)) (Q08210 whole entry, looked up): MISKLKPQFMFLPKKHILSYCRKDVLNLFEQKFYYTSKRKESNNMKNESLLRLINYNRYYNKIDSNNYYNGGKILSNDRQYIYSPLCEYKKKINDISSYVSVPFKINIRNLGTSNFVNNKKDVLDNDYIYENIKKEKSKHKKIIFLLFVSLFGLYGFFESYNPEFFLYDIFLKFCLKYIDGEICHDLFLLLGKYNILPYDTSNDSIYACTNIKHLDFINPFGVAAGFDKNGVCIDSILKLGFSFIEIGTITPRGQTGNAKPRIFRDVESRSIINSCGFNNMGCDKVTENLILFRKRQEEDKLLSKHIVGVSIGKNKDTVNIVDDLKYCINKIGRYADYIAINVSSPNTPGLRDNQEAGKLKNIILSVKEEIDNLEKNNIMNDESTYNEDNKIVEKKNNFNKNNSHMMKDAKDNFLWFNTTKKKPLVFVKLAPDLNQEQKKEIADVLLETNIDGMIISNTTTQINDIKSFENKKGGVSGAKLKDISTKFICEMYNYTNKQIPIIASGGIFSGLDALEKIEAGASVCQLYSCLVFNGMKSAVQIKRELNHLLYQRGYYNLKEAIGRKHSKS
Chain of Homeobox protein Hox-A13 (Mus musculus) (Q62424 whole entry, looked up): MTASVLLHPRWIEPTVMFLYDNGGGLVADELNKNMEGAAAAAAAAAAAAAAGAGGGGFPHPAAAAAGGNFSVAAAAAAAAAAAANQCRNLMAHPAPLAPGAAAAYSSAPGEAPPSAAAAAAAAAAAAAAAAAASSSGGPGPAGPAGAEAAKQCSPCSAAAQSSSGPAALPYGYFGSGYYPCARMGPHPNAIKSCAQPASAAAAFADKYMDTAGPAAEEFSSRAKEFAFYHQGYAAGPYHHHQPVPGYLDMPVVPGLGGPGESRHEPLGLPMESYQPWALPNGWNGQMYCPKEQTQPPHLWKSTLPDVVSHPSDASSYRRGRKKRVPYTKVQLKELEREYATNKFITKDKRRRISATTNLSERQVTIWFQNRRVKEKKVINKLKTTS

SMILES	z-score [1]	z-score [2]	z-score [3]	composite z-score [4]	z-score [5]	z-score [6]	z-score [7]	z-score [8]	z-score [9]	composite z-score [10]	composite z-score [11]	composite z-score (XIP peptide (Xip251-270))	z-score [12]	z-score [13]	z-score [14]	z-score [15]
COCCOC(=O)N1C(=O)[C@@]2(c3cc(C#Cc4ccc(OC)cc4)ccc31)[C@H](c1ccc(OCCO)cc1)N1[C@H](c3ccccc3)[C@H](c3ccccc3)OC(=O)[C@H]1[C@@H]2C(=O)NC[C@H](O)c1ccccc1	-0.234	3.05 (inactive)	-0.486 (inactive)	-1.12 (inactive)	5.17 (inactive)	3.81 (inactive)	-0.6 (inactive)	-0.189 (inactive)	-0.508	0.115	0.849 (inactive)	0.713	-1.66	-0.532 (inactive)	0 (inactive)	-0.0275 (inactive)
CC(C)C(CO)N1C(=O)[C@@H]2C3C(=O)OCCC/C=C\[C@H]3OC23C=CCN(Cc2ccccc2)C(=O)[C@@H]13 (some centres undefined)	0.49	-0.612 (inactive)	0.607 (inactive)	-0.479 (inactive)	-1.03 (inactive)	-0.0566 (inactive)	1.15 (inactive)	0.755 (inactive)	1.14	-0.166	1.22 (inactive)	-0.209	0.359	-5.12 (inactive)	-0.932 (inactive)	-0.842 (inactive)
CCCCN1CC=CC23O[C@@H]4/C=C\CCCOC(=O)C4[C@H]2C(=O)N(C(CO)C(C)C)[C@@H]3C1=O (some centres undefined)	-0.101	0.259 (inactive)	-0.289 (inactive)	-1.4 (inactive)	-0.0432 (inactive)	-0.427 (inactive)	0.116 (inactive)	-0.091 (inactive)	-0.235	-0.0393	1.4 (inactive)	-0.492	1.18	-5.81 (inactive)	0.458 (inactive)	0.188 (inactive)
Cc1ccc(S[C@]2(C(=O)NCCCN(C)C)CC(=O)N(C3Cc4ccccc4C3)[C@@H]2c2ccc(CO)cc2I)cc1	-0.595	-3.43 (inactive)	-2.99 (inactive)	0.505 (inactive)	0.531 (inactive)	0.609 (inactive)	-0.605 (inactive)	-0.623 (inactive)	-2.37	-0.0999	-0.261 (inactive)	0.315	-0.235	-3.61 (inactive)	0.721 (inactive)	0.848 (inactive)
CC(C)NC(=O)[C@@H]1c2ccccc2C(=O)N(Cc2ccc(OC(F)(F)F)cc2)[C@H]1c1ccc(CO)cc1	-1.14	0.924 (inactive)	0.155 (inactive)	-4.48 (inactive)	0.627 (inactive)	0.91 (inactive)	-0.386 (inactive)	-0.664 (inactive)	0.808	-0.16	-0.514 (inactive)	0.72	-1.58	-3.72 (inactive)	0.244 (inactive)	0.137 (inactive)
CN(C)CCCCNC(=O)[C@H]1C[C@H]2C(=O)NCC(=O)N2[C@H]1c1ccc(O)cc1	1.1	-0.0401 (inactive)	0.917 (inactive)	0.373 (inactive)	-0.599 (inactive)	1.56 (inactive)	0.0662 (inactive)	-0.363 (inactive)	0.511	0.147	0.372 (inactive)	0.815	0.185	-4.67 (inactive)	-0.15 (inactive)	-0.186 (inactive)
CN(C)CCCNC(=O)[C@@]1(Cc2ccccc2I)c2ccccc2C(=O)N(C2CCCCC2)[C@H]1c1ccc(CO)cc1	-6.39	-8.03 (active)	-8.24 (active)	0.201 (inactive)	0.36 (inactive)	0.996 (inactive)	0.675 (inactive)	-0.707 (inactive)	-6.58	0.223	0.645 (inactive)	0.611	-1.61	0.846 (inactive)	-0.332 (inactive)	-0.621 (inactive)
COC(=O)[C@@]1(Cc2ccccc2)[C@H]2c3cc(C(=O)N(C)C)n(Cc4ccc(S(C)(=O)=O)cc4)c3C[C@H]2CN1C(=O)c1ccccc1	-1.17	1.33 (inactive)	-2.74 (inactive)	-0.316 (inactive)	1.47 (inactive)	0.879 (inactive)	-1.1 (inactive)	-1.28 (inactive)	-0.668	0.291	1.22 (inactive)	0.721	-1.5	-5.44 (inactive)	0.492 (inactive)	0.38 (inactive)
[N-]=[N+]=Nc1ccccc1[C@@H]1OC(c2ccc(OCCCO)cc2)=N[C@]1(CCS(=O)(=O)c1ccccc1)C(=O)NCC(O)CO (some centres undefined)	0.396	0.143 (inactive)	0.321 (inactive)	0.612 (inactive)	0.317 (inactive)	0.777 (inactive)	0.125 (inactive)	0.638 (inactive)	-0.315	-0.201	0.0574 (inactive)	0.947	-2.21	-3.99 (inactive)	0.0401 (inactive)	0.225 (inactive)
CCCC[C@H]1C[C@@H]1[C@@H]1N(C(C)=O)[C@H](c2cccc(OC)c2)CC12CC2	0.527	-6.41 (inactive)	1.05 (inactive)	0.348 (inactive)	-0.499 (inactive)	0.52 (inactive)	-0.083 (inactive)	-0.791 (inactive)	1.43	-0.0416	-0.233 (inactive)	-1.04	-0.313	-3.27 (inactive)	0.368 (inactive)	0.638 (inactive)
CN(C)C(=O)[C@]1(Cc2ccccc2)N=C(c2ccc(OCCCO)cc2)O[C@@H]1c1ccccc1CN=[N+]=[N-]	0.432	-1.3 (inactive)	-0.0662 (inactive)	-0.979 (inactive)	-0.248 (inactive)	0.22 (inactive)	-0.348 (inactive)	0.686 (inactive)	0.431	0.0651	0.245 (inactive)	0.764	-2.6	-4.47 (inactive)	0.0164 (inactive)	0.304 (inactive)
CC(C)[Si](C#CCCc1ccccc1)(O[C@H](c1ccccc1)c1cn(Cc2ccccc2)nn1)C(C)C	1.5	-8.07 (active)	-0.016 (inactive)	-0.262 (inactive)	-0.206 (inactive)	0.129 (inactive)	-0.0409 (inactive)	0.451 (inactive)	-0.052	-0.0117	-0.0657 (inactive)	0.574	-0.374	-1.64 (inactive)	-1.18 (inactive)	-1.16 (inactive)
CC(C)(C)OC(=O)CC[C@@]1(C(=O)NCCN2CCOCC2)N=C(c2ccc(OCCCO)cc2)O[C@@H]1c1ccccc1CN=[N+]=[N-]	0.535	-0.51 (inactive)	-0.743 (inactive)	-0.918 (inactive)	-0.0988 (inactive)	-0.922 (inactive)	-0.407 (inactive)	-0.721 (inactive)	-0.28	-0.0559	0.158 (inactive)	0.729	-0.41	-4.93 (inactive)	-0.0412 (inactive)	-0.301 (inactive)
CC(C)OC(=O)CC(=O)CC(O)c1cccc([N+](=O)[O-])c1 (centres undefined)	-0.476	-3.08 (inactive)	0.326 (inactive)	-2.1 (inactive)	1.1 (inactive)	-2.42 (inactive)	0.704 (inactive)	2 (inactive)	0.083	0.15	0.52 (inactive)	0.089	-0.165	-0.516 (inactive)	-0.242 (inactive)	-0.299 (inactive)
C=CCN1C(=O)[C@@]2(O[C@@H](CCn3cc([C@H](O)c4ccccc4)nn3)[C@H]([Si](C)(C)c3ccc(OC)cc3)[C@H]2C)c2cc(N3C(=O)c4cccc5cccc3c45)ccc21	-1.36	0.318 (inactive)	-2.17 (inactive)	-0.0217 (inactive)	0.72 (inactive)	1.72 (inactive)	0.0833 (inactive)	-0.0869 (inactive)	-2.42	0.212	0.185 (inactive)	0.21	-0.816	-3.29 (inactive)	-0.0586 (inactive)	0.311 (inactive)
C=C(COC)C(=O)CC[C@@H](OC(=O)c1ccccc1-c1ccccc1C(=O)O)c1ccc(OCCO)cc1	-0.425	-0.528 (inactive)	-0.105 (inactive)	-1.09 (inactive)	0.449 (inactive)	-0.426 (inactive)	-0.699 (inactive)	-0.708 (inactive)	-0.492	0.165	0.264 (inactive)	0.666	-0.61	-5.88 (inactive)	-0.0419 (inactive)	0.0533 (inactive)
CCCCCCc1nc(-c2ccc(-c3ccc(Cl)c(Cl)c3)o2)cc2c1[Si](C(C)C)(C(C)C)OC2	0.373	-7.31 (inactive)	-0.273 (inactive)	-1.97 (inactive)	-0.558 (inactive)	-0.878 (inactive)	0.522 (inactive)	0.395 (inactive)	-0.151	-0.0233	0.108 (inactive)	-0.0619	-2.22	-3.51 (inactive)	-0.6 (inactive)	-0.222 (inactive)
CC(C)=CCCC(C)=CC(O)C1C=CC2C(=O)NC(=O)C2N1Nc1ccc(Cl)cc1Cl (centres undefined)	-1.66	-4.77 (inactive)	-1.56 (inactive)	0.112 (inactive)	1.01 (inactive)	0.432 (inactive)	-0.0552 (inactive)	-0.797 (inactive)	-1.73	-0.0326	0.323 (inactive)	0.171	0.812	-3.59 (inactive)	1.39 (inactive)	0.848 (inactive)
COC(=O)[C@@]1(Cc2ccccc2)N=C(c2ccc(OCCCO)cc2)O[C@H]1c1ccccc1CN=[N+]=[N-]	-4.1	1.24 (inactive)	-7.62 (inactive)	0.468 (inactive)	2.45 (inactive)	2.85 (inactive)	0.876 (inactive)	0.93 (inactive)	-6.42	0.0549	-0.139 (inactive)	0.85	-2.42	-1.25 (inactive)	-0.727 (inactive)	-0.906 (inactive)
